First the molecules themselves.
B1: PhoQ; a variant is named by its letters at X, in order, P23837 (parent)
chain: MKKLLRLFFPLSLRVRFLLATAAVVLVLSLAYGMVALIGYSVSFDKTTFRLLRGESNLFYTLAKWENNKLHVELPENIDKQSPTMTLIYDENGQLLWAQRDVPWLMKMIQPDWLKSNGFHEIEADVNDTSLLLSGDHSIQQQLQEVREDDDDAEMTHSVAVNVYPATSRMPKLTIVVVDTIPVELKSSYMVWSWFIYVLSANLLLVIPLLWVAAWWSLRPIEALAKEVRELEEHNRELLNPATTRELTSLVRNLNRLLKSERERYDKYRTTLTDLTHSLKTPLXXLQXXLRSLRSEKMSVSDAEPVMLEQISRISQQIGYYLHRASMRGGTLLSRELHPVAPLLDNLTSALNKVYQRKGVNISLDISPEISFVGEQNDFVEVMGNVLDNACKYCLEFVEISARQTDEHLYIVVEDDGPGIPLSKREVIFDRGQRVDTLRPGQGVGLAVAREITEQYEGKIVAGESMLGGARMEVIFGRQHSAPKDE

In all, about 140,000 sequences were measured (“enrichment ratio after two sorts for PhoP signalling”: median about 0, highest 2% from about 11 on). The entries come from a sample that favours the highest values as a whole.

The variants in the assay derive from B1. As to the kind of experiment: enrichment ratio after two sorts for PhoP signalling (ratio (wild type AVST 3.29)); higher = more functional. As to conditions: with PhoP (E. coli).
For DMGM, the enrichment ratio was at most 0.25. As for VHGA, the figure is at most 0.25; as for FTWC, at most 0.25.

Turning to RPLR, the enrichment ratio was at most 0.25. Consider EKAY, for which the enrichment ratio was at most 0.25.

On to FPIV, for which the enrichment ratio was at most 0.25.

In the case of TGSN, the enrichment ratio was found to be 8.1. The same measure for SGSG: 8.15; for SGSN: 13.3; for WDWH: at most 0.25.

On to SEFC, for which the enrichment ratio stood at 10.4.

Regarding SRSH, the enrichment ratio was at most 0.25. The same measure for SENK: at most 0.25; for SESQ: 13.9; for SESC: 18.4. As for SQSQ, the figure is 8.8. As for SETC, the figure is 13.2; as for SESK, 5.02.

For the variant DDSC, the enrichment ratio was at most 0.25.

SRSQ: the enrichment ratio was at most 0.25. The same measure for SESH: 13.1; for KYSC: at most 0.25; for LSYF: 0.698. Consider FERS, for which the enrichment ratio is at most 0.25. With FKHR, the enrichment ratio is at most 0.25.

As for QKRW, the enrichment ratio is at most 0.25.

TIRN: the enrichment ratio is at most 0.25. The same measure for KKEL: at most 0.25; for MLWA: at most 0.25. For the variant HFVY, the enrichment ratio is at most 0.25. As for GASL, the figure is 3.66; as for SETW, 3.01; as for SETK, at most 0.25. For the variant SETI, the enrichment ratio stood at 19.9. As for KYEC, the figure is at most 0.25; as for SETG, 9.95; as for SETH, 15.6. The same measure for SETM: 18.3; for SEEC: 15.4.

As for SETA, the enrichment ratio worked out at 10.5. The same measure for METM: 4.44; for SLEC: at most 0.25.

As for ICMG, the enrichment ratio is at most 0.25. The same measure for NYHW: at most 0.25; for EGMK: at most 0.25. The same measure for SVFE: at most 0.25; for PKCE: at most 0.25. For the variant LWIA, the enrichment ratio is at most 0.25. The same measure for VVHK: at most 0.25; for PWSL: at most 0.25. As for YMEP, the figure is at most 0.25; as for SEMH, 19.3. The same measure for SASK: at most 0.25. Consider SETS, for which the enrichment ratio came out at 12. As to SANH, the enrichment ratio was at most 0.25. The same measure for SETD: at most 0.25; for STMH: 8.42; for SETE: 5.75. The same measure for SASH: 12.2; for KYMH: at most 0.25.

For DGLS, the enrichment ratio was at most 0.25.

On to FPTK, for which the enrichment ratio is at most 0.25. As for DPHW, the figure is at most 0.25; as for WDVW, at most 0.25; as for QFAR, at most 0.25. As for VVQA, the figure is at most 0.25; as for PSLS, at most 0.25. The same measure for WGGY: at most 0.25; for ITTH: at most 0.25; for DSGI: at most 0.25. As to NRIH, the enrichment ratio was at most 0.25. As for KAIM, the figure is at most 0.25; as for NATM, at most 0.25. As for GATM, the figure is 15.3; as for GSWM, at most 0.25. The same measure for KATM: at most 0.25; for GAIM: 15.4. Consider GCGM, for which the enrichment ratio stood at 2.98. The same measure for GSTM: 6.87; for GCCK: at most 0.25.

Take GCIM: the enrichment ratio was 24.5. As to GSIM, the enrichment ratio is 11.6. As to GAPM, the enrichment ratio is at most 0.25. The same measure for TSES: 2.55; for SFWK: at most 0.25. As for AMIT, the figure is at most 0.25. The same measure for NCDK: at most 0.25. In the case of DMRV, the enrichment ratio is at most 0.25. The same measure for EDCW: at most 0.25. The same measure for MMNP: at most 0.25. The same measure for DYLI: at most 0.25.

NIIM: the enrichment ratio was at most 0.25.

As to MATM, the enrichment ratio turned out to be 22.6. As to FMTM, the enrichment ratio is at most 0.25. The same measure for GTIM: 2.86; for GIIM: 1.99; for MAPM: at most 0.25. The same measure for GVWM: at most 0.25; for NVIM: at most 0.25; for GGIM: 13.9.

For the variant GNIM, the enrichment ratio came out at 13.4.

Consider GVIM, for which the enrichment ratio worked out at 19.3. The same measure for YHIM: at most 0.25. For the variant VKAK, the enrichment ratio is at most 0.25. As for HKPF, the figure is at most 0.25; as for EDLF, at most 0.25; as for GLPS, at most 0.25.

Consider PYPA, for which the enrichment ratio is at most 0.25. The same measure for KRQM: at most 0.25; for HDQM: at most 0.25. In the case of YYGF, the enrichment ratio was at most 0.25. As for YSDV, the figure is at most 0.25; as for VFWT, at most 0.25; as for MASM, 16.9. The same measure for MVTM: 3.98; for MRSM: at most 0.25. The same measure for GYSM: at most 0.25; for MQSM: 8.88; for GVSM: 0.841. Turning to MESM, the enrichment ratio stood at 19.

Regarding FQSM, the enrichment ratio was at most 0.25. As for MVHF, the figure is 0.626.

For MVSM, the enrichment ratio stood at 12.3.

In the case of FVSM, the enrichment ratio is at most 0.25. Regarding GQSM, the enrichment ratio stood at 20.5. The same measure for LDIM: at most 0.25. The same measure for MSCN: 1.97; for THNV: at most 0.25. The same measure for ILTF: 0.323; for GVMY: at most 0.25; for KDHR: at most 0.25. GESF: the enrichment ratio came out at 0.55.

In the case of QESM, the enrichment ratio came out at 5.67. On to TESF, for which the enrichment ratio amounted to 11.5. The same measure for GEHF: at most 0.25; for TESM: 30. The same measure for GSQM: at most 0.25.

With NESM, the enrichment ratio is at most 0.25. As for GSSF, the figure is 0.449. Regarding NESF, the enrichment ratio was at most 0.25. As to GSSM, the enrichment ratio worked out at 11.2. The same measure for GESM: 17.3. The same measure for QESF: at most 0.25; for TLHH: at most 0.25; for FQMV: 0.463.

MHQA: the enrichment ratio was at most 0.25. For the variant NHWK, the enrichment ratio is at most 0.25. For ITGV, the enrichment ratio was at most 0.25. For NASM, the enrichment ratio is at most 0.25. The same measure for KASM: at most 0.25.

For TASM, the enrichment ratio came to 13.4.

For the variant AEWF, the enrichment ratio was at most 0.25.

Turning to WRRW, the enrichment ratio was at most 0.25.
